A selection: hits, their analogues and other compounds. The true share with any hit is near 11%.
ALDH1A1 block: qHTS Assay for Inhibitors of Aldehyde Dehydrogenase 1 (ALDH1A1); Aldehyde dehydrogenase 1A1 (Homo sapiens), P00352; Purified ALDH1A1, NADH fluorescence, propionaldehyde substrate; Potency, µM (titrated, usually from 75.3 µM), usual class: inhibitors; hit rate 7.3% among 220,000; AID 1030, 2008
HPGD block: qHTS Assay for Inhibitors of HPGD (15-Hydroxyprostaglandin Dehydrogenase); 15-hydroxyprostaglandin dehydrogenase [NAD(+)] (Homo sapiens), P15428; purified HPGD, NADH fluorescence kinetic, PGE2 substrate; Potency, µM, actives largely listed as inhibitors; hit rate 4.3% among 150,000; AID 894, 2007
Target sequence (P15428 whole entry, looked up): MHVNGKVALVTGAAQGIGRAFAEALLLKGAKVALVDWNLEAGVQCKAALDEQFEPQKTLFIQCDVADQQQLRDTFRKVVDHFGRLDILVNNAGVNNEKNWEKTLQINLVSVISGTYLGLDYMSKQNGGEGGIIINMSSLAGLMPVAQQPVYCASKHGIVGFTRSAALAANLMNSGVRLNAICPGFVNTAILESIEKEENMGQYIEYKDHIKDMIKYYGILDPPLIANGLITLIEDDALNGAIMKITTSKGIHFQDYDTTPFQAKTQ
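NADH formation kinetics: reaction with 30 uM PGE2 and 1 mM NAD+ (final), 20 nM enzyme, Tris-HCl pH 8 with Tween 20, after 15 min compound preincubation at room temperature. Fluorescence change, last versus first of five reads.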
PNC inhibitor: High Content Assay for Compounds that inhibit the Assembly of the Perinucleolar Compartment; PC3M PTB-GFP, PNC prevalence imaging, 16 h; active compounds read low; activity change (PNC), negative = inhibition, % at 10 µM; hit rate 3.1% among 140,000;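 active means readout at or below -70, meaning at least 70% loss of cells showing the perinucleolar compartment, a nuclear body marking cancer cells; inconclusive means readout between -30 and a set limit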
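Read-out is percentage of cells bearing a perinucleolar compartment, from automated 20x imaging of fixed, Hoechst-stained PC3M PTB-GFP cells. Cells were seeded 4 h, then exposed 16 h to compound (23 nl of library stock) in duplicate plates.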
Large screens that a line does not name were inactive. Unless noted, the call rests on the fitted dose curve; in most records, active means well fitted inhibition curve with a large enough effect (not every such curve was filed as active); inconclusive means small, poorly fitted or top-dose-only effect, or another doubt; inactive means no such curve, though single readings can be large or run the other way.

O=C(c1noc2c1CCCC2)N1CCOCC1	none
COc1ccc(N2CSC3=C(C#N)C(c4ccc(OC)c(OC)c4)CC(=O)N3C2)c(OC)c1 (stereo unspecified)	ALDH1A1 block 11µM, HPGD block 10µM
CCOC(=O)Nc1sc(=S)n(C)c1C	ALDH1A1 block 19µM, HPGD block 25µM
O=C(Nc1ccc(Cl)c([N+](=O)[O-])c1)C(NCCCO)c1ccccc1 (stereo unspecified)	ALDH1A1 block 0.708µM, PNC inhibitor inconclusive
COc1ccc(C(=O)Nn2c(C)nnc2-n2nc(C)cc2C)cc1OC	none
CCOCCCNC(=O)CCc1ccc(S(=O)(=O)Nc2ccc(C)cc2)cc1	none (no result: HPGD block, PNC inhibitor)
CCCNC(=O)c1ccccc1NC(=O)CN(c1ccccc1OCC)S(C)(=O)=O	ALDH1A1 block inconclusive
COc1cc(C(c2nnnn2C(C)(C)C)N2CCN(c3nc4ccccc4s3)CC2)ccc1O (stereo unspecified)	ALDH1A1 block inconclusive, PNC inhibitor inconclusive
CCCc1[nH]nc2c1C(c1ccccc1OC)C(C#N)=C(N)O2 (stereo unspecified)	ALDH1A1 block inconclusive
O=C(CSc1nc2scc(-c3ccccc3)c2c(=O)[nH]1)NC1CCCCC1	none (no result: HPGD block, PNC inhibitor)
COC1C=CO[C@@]2(C)Oc3c(C)c(O)c4c(O)c(c(C=NN5CCN(C)CC5)c(O)c4c3C2=O)NC(=O)/C(C)=C\C=CC(C)C(O)[C@@H](C)C(O)C(C)[C@H](OC(C)=O)C1C (stereo partly specified)	none (no result: PNC inhibitor)
CCn1nnc(NC(=O)c2cccnc2)n1	HPGD block 25µM
Cc1ccc(NC(=O)c2nn(C34CC5CC(CC(C5)C3)C4)cc2[N+](=O)[O-])cc1	ALDH1A1 block 0.028µM
O=C(c1cc(-c2cccs2)on1)N1CCN(c2ccc(F)cc2)CC1	none
Cc1ccccc1NCc1nnc2n1CCCCC2	none (no result: HPGD block, PNC inhibitor)
O=C(CN1CCCCCC1)Nc1cccc(Br)c1	none
O=C(O)c1cc(-c2ccccc2Cl)n[nH]1	none
S=P(N1CC1)(N1CC1)N1CC1	HPGD block 10µM (no result: PNC inhibitor)
C=C(C)CSc1nc(N)c(C#N)c(-c2ccc(C)cc2)c1C#N	ALDH1A1 block 10µM, HPGD block 14µM
O=C(NCc1ccccn1)c1ccc(N2CCCC2=O)cc1	none
CCCCCCCSc1nnc(N)s1	none (no result: HPGD block, PNC inhibitor)
O=C(CSCC(=O)N1CCN(c2ccccc2)CC1)Nc1nc(-c2ccc(Cl)s2)cs1	ALDH1A1 block inconclusive, PNC inhibitor -108.4
CCCc1nnc(SCC(=O)N2CCOCC2)n1C	none
Cc1ccc(S(=O)(=O)N/N=C2/CCCCC2C2CCCCC2)cc1[N+](=O)[O-] (stereo unspecified)	ALDH1A1 block 35µM
CC1CCCC(NC(=O)COC(=O)CN2C(=O)C3CCCCC3C2=O)C1C (stereo unspecified)	ALDH1A1 block 25µM
COc1ccccc1-c1ccc(=O)n(CC(=O)Nc2ccc(C(=O)N3CCCC3)cc2)n1	ALDH1A1 block inconclusive, HPGD block 14.1µM
CCOC(=O)C(C(=O)OCC)c1cc(Br)c2noc3c2c1C(=O)c1ccccc1-3	ALDH1A1 block 10µM, HPGD block inconclusive, PNC inhibitor -83
CCOC(=O)C(C)n1cnc2c1c(=O)[nH]c(=O)n2C (stereo unspecified)	PNC inhibitor -100
COC(=O)C1(CCSC)NC(c2ccccc2F)C2C(=O)N(c3ccc4c(c3)OCCO4)C(=O)C21 (stereo unspecified)	none (no result: HPGD block, PNC inhibitor)
COc1ccc(CCNC2CC(=O)N(CCc3ccc(OC)c(OC)c3)C2=O)cc1 (stereo unspecified)	ALDH1A1 block 18µM
O=C(CCN1CCc2ccccc21)c1ccc2c(c1)OCCO2	ALDH1A1 block 3.2µM
CCCCCCCCCCC/C=C\C/C=C\CCCC(=O)O	none (no result: PNC inhibitor)
CSc1ccc(Cl)c(C(=O)NCc2ccco2)c1	ALDH1A1 block inconclusive, HPGD block 16µM, PNC inhibitor inconclusive
CC1CCN(C(=S)c2ccc(N(C)C)cc2)CC1	ALDH1A1 block 13µM (no result: HPGD block, PNC inhibitor)
O=C(Nc1ccccc1OC(F)F)c1ccc(Br)o1	none
Cc1ccc(-n2cc(C(=O)c3cc(Cl)ccc3O)cc(C#N)c2=O)cc1	none
O=C(NCCCN1CCCC1=O)c1ccc2c(=O)n(Cc3ccco3)c(=S)[nH]c2c1	ALDH1A1 block 12.6µM, PNC inhibitor inconclusive
N=C1S/C(=C\c2ccccc2F)C(=O)N1c1ccc(F)cc1	none
Cc1cccc(CCNC(=O)CN(C)S(=O)(=O)c2ccc3c(c2)c(=O)n(C)c(=O)n3C)c1	none
Cn1c(CSCc2ccc(F)cc2)nnc1SCC(=O)N1CCN(c2ccccc2)CC1	none
O=C(NCc1ccco1)c1ccc(C(=O)NCc2ccco2)s1	PNC inhibitor inconclusive
CN1CCN(C(=O)c2ccc(CS(=O)(=O)c3c(Cl)cccc3Cl)o2)CC1	none
O=C(CSc1nnc2n1CCCN2)c1ccc(Cl)cc1	none
CCN1CCN(c2ncnc3c2cnn3-c2ccccc2)CC1	ALDH1A1 block inconclusive, PNC inhibitor inconclusive
Cc1onc(-c2ccccc2Cl)c1C(=O)Nc1ccc(S(=O)(=O)N2CCCC2)cc1	PNC inhibitor inconclusive
CCN1C(=O)/C(=C\c2cn(CCC#N)nc2-c2ccc(F)cc2)SC1=S	none
O=C(CSc1nc(-c2ccco2)cc(C(F)(F)F)n1)NN1CCOCC1	none (no result: HPGD block, PNC inhibitor)
C[n+]1cc[nH]c1SCC(=O)c1ccccc1	ALDH1A1 block 25µM
O=C1ON=C(c2ccccc2)/C1=C/c1ccc(OS(=O)(=O)c2ccccc2)cc1	ALDH1A1 block 11µM, HPGD block 10µM, PNC inhibitor inconclusive
CNc1nc(Sc2ccc(C)cc2)cc(C(F)(F)F)n1	HPGD block inconclusive
C=CCn1c(SCC(=O)Nc2ncc(Cc3cc(C(F)(F)F)ccc3Cl)s2)nnc1-c1ccncc1	none
Cc1noc(C)c1-c1nc(NCc2cccs2)c2ccccc2n1	none (no result: HPGD block, PNC inhibitor)
CN(C)CCCN1c2ccccc2Sc2ccc(C(F)(F)F)cc21	PNC inhibitor -115
NNC(=O)c1cccc(COc2cccc(Br)c2)c1	ALDH1A1 block 3.16µM
C=CCn1c(SCC(=O)Nc2cc(C)on2)nc2sc(CC)cc2c1=O	none
O=C(NC1(C(F)(F)F)NC(=O)N(C2CCCC2)C1=O)C1CC1 (stereo unspecified)	none
O=C(c1cccc(F)c1)N1CCC[C@@]2(CCN(c3ncccn3)C2)C1	ALDH1A1 block inconclusive (no result: PNC inhibitor)
N#C/C(=C\c1ccc([N+](=O)[O-])cc1)c1ccccn1	none (no result: HPGD block, PNC inhibitor)
CC1=C(C(=O)Nc2ccccc2C)C(c2ccc(C)o2)N2C(=O)CSC2=N1 (stereo unspecified)	PNC inhibitor inconclusive
Cc1cc(NC(=O)CSc2ncnc3sccc23)no1	none (no result: HPGD block, PNC inhibitor)
O=C(CSc1nc(-c2ccco2)cc(C(F)(F)F)n1)Nc1ccc2c(c1)OCO2	none
O=C(c1ccc(Oc2ccc([N+](=O)[O-])cc2Cl)cc1)N1CCCC1	ALDH1A1 block 22µM (no result: HPGD block, PNC inhibitor)
O=c1cc(NCc2ccc3c(c2)OCO3)[nH]c(=O)n1-c1ccc(Cl)cc1	none
Cc1ccc(C2=NNC(=O)C(P(=O)(c3ccccc3)c3ccccc3)C2)cc1 (stereo unspecified)	none (no result: HPGD block, PNC inhibitor)
Cc1c(N/C(=N/S(=O)(=O)c2ccc(Cl)cc2)c2ccccc2)c(=O)n(-c2ccccc2)n1C	PNC inhibitor inconclusive
CCCc1nc2ccccc2c(=O)n1/N=C/c1ccc(O)cc1	none
O=C(NCc1ccccc1)C12CN(Cc3ccccc3)CC1C(c1ccc([N+](=O)[O-])cc1)=NO2 (stereo unspecified)	ALDH1A1 block inconclusive, PNC inhibitor inconclusive
COc1ccc(C)cc1NC(=O)C(Sc1nnc(-c2cccs2)o1)c1ccccc1 (stereo unspecified)	none
CC(C)CC(=O)Nc1cc(NC(=O)CC(C)C)cc(C(=O)NC(C)(C)C)c1	none

Assay outcomes as filed in PubChem BioAssay.
